Assay results reported in PubChem BioAssay (NCI).
The panel holds about 83,000 compounds, 20% with a hit somewhere; the sample as a whole holds those more often.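 Cells were grown in 96-well plates and exposed to the test compound at a single concentration for 48 hours; results are reported as percent growth, with values below 10 considered active.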 Activity calls are given as the source filed them.

Columns and labels:
Assay in all cases: NCI-60 one-dose screen, 48 h (100 = growth as untreated, 0 = no growth, -100 = all killed)
Settings in all cases: 10 µM
HCT-15 colon = test system: HCT-15 colon
SNB-75 CNS = test system: SNB-75 CNS
SNB-19 CNS = test system: SNB-19 CNS
U251 CNS = test system: U251 CNS
PC-3 prostate = test system: PC-3 prostate
SK-MEL-5 melanoma = test system: SK-MEL-5 melanoma
UACC-62 melanoma = test system: UACC-62 melanoma
SK-MEL-28 melanoma = test system: SK-MEL-28 melanoma
LOX IMVI melanoma = test system: LOX IMVI melanoma

Measured: growth

COc1cc2oc(-c3cccc(C(=O)Nc4ccc(Cl)cc4)c3)cc(=O)c2c(OCCNC(=O)CNC(=O)OC(C)(C)C)c1OC
inactive: HCT-15 colon 40.9% | SNB-75 CNS 74.9% | SNB-19 CNS 78.9% | U251 CNS 74.8% | PC-3 prostate 57.2% | SK-MEL-5 melanoma 31.2% | UACC-62 melanoma 81% | SK-MEL-28 melanoma 69.4%

Cc1ccc(-c2ccc(SCC(=O)Nc3ccc(S(N)(=O)=O)cc3Br)nn2)cc1
inactive: SNB-75 CNS 68% | SNB-19 CNS 39.5% | PC-3 prostate 18.4% | SK-MEL-5 melanoma 68.4% | UACC-62 melanoma 60% | SK-MEL-28 melanoma 60.9%
active: HCT-15 colon 9.74% | U251 CNS -45.8% | LOX IMVI melanoma -66.4%

O=C(CNc1nc(-c2ccccc2)cs1)Nc1ccc([N+](=O)[O-])cc1Cl
active: HCT-15 colon 1.43% | SK-MEL-5 melanoma 8.63% | LOX IMVI melanoma -11.1%
inactive: SNB-75 CNS 82.3% | SNB-19 CNS 43.8% | U251 CNS 15.8% | PC-3 prostate 38.2% | UACC-62 melanoma 20.5% | SK-MEL-28 melanoma 62.1%

COc1cccc(/C=C2\N=C(C)N(CCc3ccc(S(N)(=O)=O)cc3)C2=O)c1
inactive: HCT-15 colon 105% | SNB-75 CNS 98% | SNB-19 CNS 95.1% | U251 CNS 99.9% | PC-3 prostate 98.4% | SK-MEL-5 melanoma 102% | UACC-62 melanoma 94% | LOX IMVI melanoma 97.4% | SK-MEL-28 melanoma 105%

CC(=O)Nc1ccc(-c2cn(-c3cccc(C(=O)Nc4cc(CN5CCOCC5)cc(C(F)(F)F)c4)c3)nn2)cn1
active: HCT-15 colon -86.2% | SNB-75 CNS -78% | SNB-19 CNS -88.5% | U251 CNS -71.9% | PC-3 prostate -69.7% | SK-MEL-5 melanoma -100% | UACC-62 melanoma -98.1% | LOX IMVI melanoma -98.6% | SK-MEL-28 melanoma -99.2%

COC[C@@H](CC(C)C)N=C1NC(=O)/C(=C/c2ccc3ncsc3c2)N1
active: HCT-15 colon 1.92% | SNB-75 CNS -4.85% | SK-MEL-5 melanoma -12.1% | UACC-62 melanoma 1.43% | LOX IMVI melanoma 0.514% | SK-MEL-28 melanoma 0.97%
inactive: SNB-19 CNS 11.5% | U251 CNS 15.8% | PC-3 prostate 30.9%

C/C(=N\N=C\c1ccc(N(C)C)cc1)c1ccc2c(c1)Nc1ccccc1S2
inactive: HCT-15 colon 22% | SNB-75 CNS 69.6% | SNB-19 CNS 63.1% | U251 CNS 29.4% | PC-3 prostate 54% | SK-MEL-5 melanoma 36.1% | UACC-62 melanoma 70.7% | LOX IMVI melanoma 55% | SK-MEL-28 melanoma 85.7%

Cc1ccc(C(C)C)cc1NC(=O)c1ccccc1O
active: SK-MEL-5 melanoma -45.5% | UACC-62 melanoma 9.83%
inactive: HCT-15 colon 35% | SNB-75 CNS 46.4% | SNB-19 CNS 37.2% | U251 CNS 41% | PC-3 prostate 33.4% | LOX IMVI melanoma 40.1% | SK-MEL-28 melanoma 31.1%

CN1C(=O)N(C)C2SC(N/N=C/c3ccccc3F)=NC21 (centres undefined)
inactive: HCT-15 colon 28.2% | SNB-75 CNS 91.1% | SNB-19 CNS 63.4% | U251 CNS 51.2% | PC-3 prostate 81.5% | SK-MEL-5 melanoma 57.9% | UACC-62 melanoma 26.8% | LOX IMVI melanoma 50.2% | SK-MEL-28 melanoma 69.2%

COc1ccc(OC)c(/C=N/NC(=O)c2ccc3nc(-c4ccc(Cl)cc4)[nH]c3c2)c1
inactive: HCT-15 colon 41.8% | SNB-75 CNS 72.8% | SNB-19 CNS 54.3% | U251 CNS 74.3% | PC-3 prostate 41.5% | SK-MEL-5 melanoma 31.2% | UACC-62 melanoma 75.7% | LOX IMVI melanoma 65.4% | SK-MEL-28 melanoma 85.4%
